“And” between values parts separate entries of the source, which are not always exact repeats. Equal entries are not always repeated. In all, about 190,000 compounds went through this assay and about 6,900 (3.6%) were called active. Rule as the data show it: active = inhibition above about 50%; inactive = the rest. This excerpt belongs to a sample that is enriched for actives. Some structures have more than one record in an assay (separate samples or runs), and their calls can disagree.
These compounds were tested against Huntingtin (Homo sapiens) (UniProt P42858) (assay: mutant huntingtin-calmodulin interaction inhibitors – biochemical, AlphaScreen, primary screen (AID 1671202;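 also: 0% = both proteins with DMSO and 100% = one protein alone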)). Conditions: AlphaScreen His-mHTT/GST-CaM binding, luminescence; at 15 µM, stronger effect = higher value.
Sequence of Huntingtin (Homo sapiens) (P42858 whole entry, looked up, stated change not applied): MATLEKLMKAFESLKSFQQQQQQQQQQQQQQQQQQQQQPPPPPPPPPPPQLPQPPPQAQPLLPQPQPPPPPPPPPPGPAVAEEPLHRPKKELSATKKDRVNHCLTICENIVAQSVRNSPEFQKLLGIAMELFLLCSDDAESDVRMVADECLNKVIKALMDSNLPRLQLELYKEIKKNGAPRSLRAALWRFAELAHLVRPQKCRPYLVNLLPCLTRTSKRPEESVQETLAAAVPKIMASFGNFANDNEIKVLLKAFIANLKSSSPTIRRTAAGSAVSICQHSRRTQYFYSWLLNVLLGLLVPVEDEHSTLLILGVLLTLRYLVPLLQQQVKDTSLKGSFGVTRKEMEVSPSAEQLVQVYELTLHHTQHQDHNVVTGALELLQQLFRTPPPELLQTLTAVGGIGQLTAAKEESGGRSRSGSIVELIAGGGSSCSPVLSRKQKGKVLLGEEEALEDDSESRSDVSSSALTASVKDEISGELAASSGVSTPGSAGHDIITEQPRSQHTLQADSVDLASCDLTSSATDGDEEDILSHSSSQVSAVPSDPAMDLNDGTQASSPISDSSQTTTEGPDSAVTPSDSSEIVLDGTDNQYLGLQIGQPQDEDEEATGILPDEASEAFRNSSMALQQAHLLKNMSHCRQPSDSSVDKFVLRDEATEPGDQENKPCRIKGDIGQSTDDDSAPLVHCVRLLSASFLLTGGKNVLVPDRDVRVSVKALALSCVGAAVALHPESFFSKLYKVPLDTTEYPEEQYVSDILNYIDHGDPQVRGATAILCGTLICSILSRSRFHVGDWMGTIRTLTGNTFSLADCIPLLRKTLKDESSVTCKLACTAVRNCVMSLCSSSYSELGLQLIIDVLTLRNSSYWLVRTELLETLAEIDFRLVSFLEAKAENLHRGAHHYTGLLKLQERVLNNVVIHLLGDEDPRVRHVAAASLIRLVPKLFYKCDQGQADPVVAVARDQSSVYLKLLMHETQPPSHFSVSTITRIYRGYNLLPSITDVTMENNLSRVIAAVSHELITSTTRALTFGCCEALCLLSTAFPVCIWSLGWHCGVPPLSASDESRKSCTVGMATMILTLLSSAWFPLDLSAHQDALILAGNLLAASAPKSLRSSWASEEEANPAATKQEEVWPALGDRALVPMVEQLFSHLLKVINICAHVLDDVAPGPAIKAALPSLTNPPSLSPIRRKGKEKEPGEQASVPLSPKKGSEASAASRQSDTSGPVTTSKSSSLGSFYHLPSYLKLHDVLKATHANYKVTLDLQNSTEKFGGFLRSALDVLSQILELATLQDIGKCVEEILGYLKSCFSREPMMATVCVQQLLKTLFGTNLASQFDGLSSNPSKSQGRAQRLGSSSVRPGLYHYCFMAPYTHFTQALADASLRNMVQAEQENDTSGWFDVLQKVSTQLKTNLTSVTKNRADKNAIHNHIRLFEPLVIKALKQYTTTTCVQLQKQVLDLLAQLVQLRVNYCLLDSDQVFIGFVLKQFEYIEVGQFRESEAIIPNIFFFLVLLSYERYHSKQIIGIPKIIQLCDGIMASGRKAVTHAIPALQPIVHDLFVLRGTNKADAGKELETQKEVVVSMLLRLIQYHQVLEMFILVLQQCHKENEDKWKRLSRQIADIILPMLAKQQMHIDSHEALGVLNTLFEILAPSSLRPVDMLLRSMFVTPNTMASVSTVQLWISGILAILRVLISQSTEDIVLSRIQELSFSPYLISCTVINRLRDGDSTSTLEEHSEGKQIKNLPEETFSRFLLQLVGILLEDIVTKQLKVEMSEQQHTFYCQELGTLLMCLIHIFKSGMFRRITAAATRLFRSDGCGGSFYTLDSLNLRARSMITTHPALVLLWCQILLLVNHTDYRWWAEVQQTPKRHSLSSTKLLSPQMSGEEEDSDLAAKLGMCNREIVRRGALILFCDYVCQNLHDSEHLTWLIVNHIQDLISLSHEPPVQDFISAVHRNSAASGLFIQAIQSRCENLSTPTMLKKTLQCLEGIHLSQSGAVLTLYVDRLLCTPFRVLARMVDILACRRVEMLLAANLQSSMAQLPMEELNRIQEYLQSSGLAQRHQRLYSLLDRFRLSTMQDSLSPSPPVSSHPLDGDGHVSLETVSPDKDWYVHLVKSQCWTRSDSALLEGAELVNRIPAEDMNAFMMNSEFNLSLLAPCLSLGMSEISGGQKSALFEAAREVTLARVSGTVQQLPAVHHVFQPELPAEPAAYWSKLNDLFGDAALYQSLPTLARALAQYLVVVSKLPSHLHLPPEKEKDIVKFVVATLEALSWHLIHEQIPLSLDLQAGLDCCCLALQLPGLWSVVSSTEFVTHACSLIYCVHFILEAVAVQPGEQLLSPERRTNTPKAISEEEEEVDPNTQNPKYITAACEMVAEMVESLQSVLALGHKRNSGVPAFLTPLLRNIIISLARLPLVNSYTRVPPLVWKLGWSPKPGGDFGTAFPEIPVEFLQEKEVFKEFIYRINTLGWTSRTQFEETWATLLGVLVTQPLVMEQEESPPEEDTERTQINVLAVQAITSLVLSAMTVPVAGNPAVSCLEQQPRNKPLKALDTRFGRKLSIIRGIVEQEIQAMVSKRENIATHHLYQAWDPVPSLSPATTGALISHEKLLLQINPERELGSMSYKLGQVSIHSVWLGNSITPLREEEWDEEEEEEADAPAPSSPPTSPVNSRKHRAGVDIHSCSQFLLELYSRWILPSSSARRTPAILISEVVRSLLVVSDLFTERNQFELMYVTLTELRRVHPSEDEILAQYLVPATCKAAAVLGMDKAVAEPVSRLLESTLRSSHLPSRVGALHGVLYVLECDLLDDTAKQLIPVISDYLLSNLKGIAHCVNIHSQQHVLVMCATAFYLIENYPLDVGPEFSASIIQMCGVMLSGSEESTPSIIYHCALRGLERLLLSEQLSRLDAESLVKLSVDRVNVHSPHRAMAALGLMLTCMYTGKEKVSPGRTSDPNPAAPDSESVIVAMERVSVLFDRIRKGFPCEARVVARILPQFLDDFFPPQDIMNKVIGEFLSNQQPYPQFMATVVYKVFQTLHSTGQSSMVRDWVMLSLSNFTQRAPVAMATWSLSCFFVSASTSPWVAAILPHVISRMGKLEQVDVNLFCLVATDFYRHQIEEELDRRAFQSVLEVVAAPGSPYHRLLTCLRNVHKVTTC
In the case of `COc1ccc(C2=NOC(C(=O)N3CCN(c4ccccc4)CC3)C2)cc1` (stereo not drawn), the inhibition is reported as -6.03% (inactive). With `COc1ccc(CN2CCc3nc(N4CCN(c5ncccn5)CC4)ncc3C2)cc1OC` the inhibition was 55.5% (active). In the case of `O=C(c1ccc(F)cc1)N1CCC(N2CCC(C(=O)N3CCCCC3)CC2)CC1`, the inhibition is reported as -3.3% (inactive). `O=C1CC[C@@]23CCCN2C(=O)CCC[C@H]3[C@H]1Cc1ccccc1` was tested, and the inhibition was 1.2% (inactive). For `COc1ccc(-c2cc3nc4c(c(=O)n3[nH]2)CN(C(=O)CSc2ccccc2)CC4)cc1`, the inhibition was 9.49% (inactive). In the case of `O=C(c1ccc(C(F)(F)F)cc1)N1CCN(c2nc(CN3CCCC3)cs2)CC1`, the inhibition is reported as 1.28% (inactive). With `O=C(Nc1cccs1)N1CCN(c2ccc(-c3ccco3)nn2)CC1` the inhibition was 52% (active). In the case of `O=C(c1c(F)cccc1F)N1CCN(S(=O)(=O)C2CC2)CC1`, the inhibition is reported as -10.4% (inactive). For `COc1ccc(C2CC(=O)C3=C(C2)Nc2ncnn2C3c2cccc(OC)c2OC)cc1` (stereo not drawn), the inhibition was 10.8% (inactive). For `C=CCNC(=O)c1c(F)ccc(S(=O)(=O)N2CCCCCC2)c1F`, the inhibition was -7% (inactive). For `COC1=C(N2CCOCC2)C(=O)c2ccccc2C1=O`, the inhibition was -2.9% (inactive). For `Cc1ccc(NC(=O)c2cnn3c2NC(c2ccco2)CC3C(F)(F)F)cc1C` (stereo not drawn), the inhibition was -4% (inactive). For `COc1ccc(-c2nnc(N3CCC(C(=O)NCc4cccc(OC)c4)CC3)o2)cc1`, the inhibition was 21% (inactive). With `CCOc1ccccc1NC(=O)N1CCC2(CC1)c1cccn1-c1ccc(C)cc1N2CC` the inhibition was 50.5% (active). In the case of `Cc1ccn2c(-c3csc(Nc4ccc(C(=O)O)cc4)n3)c(C)nc2c1`, the inhibition is reported as -2% (inactive). `COc1ccc(S(=O)(=O)N2CCC(C(=O)N3CCOCC3)CC2)cc1OC` was tested, and the inhibition was -0.7% (inactive). In the case of `CC(=O)Nc1nonc1N1C(=N)S/C(=C\c2ccc(-c3cccc(F)c3)o2)C1=O`, the inhibition is reported as 57% (active). With `COc1ccc(OC)c(C=C2Oc3c(ccc(O)c3CN3CCCCC3C)C2=O)c1` (stereo not drawn) the inhibition was -1.3% (inactive). For `CCC(=O)NCc1csc(C2CCCN(C(=O)C(C)(C)C)C2)n1` (stereo not drawn), the inhibition was 1.52% (inactive). In the case of `NNc1ncnc2sc3c(c12)CCCC3`, the inhibition is reported as 100% (active). For `O=C(NC1CCCCC1)C1CC(c2ccc(F)cc2)=NO1` (stereo not drawn), the inhibition was -5.78% (inactive). In the case of `COc1ccc(S(=O)(=O)NCCC2CCN(C(=O)c3ccccc3)CC2)cc1OC`, the inhibition is reported as 30.3% (inactive). For `Cn1nccc1C(=O)N1CCC(c2nncn2-c2ccccc2)CC1`, the inhibition was -1.38% (inactive). For `O=c1oc2ccc(Br)cc2cc1-c1ccc2c(c1)OCO2`, the inhibition was -1% (inactive). In the case of `CCNc1nc(NCC)n2c(SCC(=O)c3ccc(C(C)(C)C)cc3)nnc2n1`, the inhibition is reported as -3% (inactive). In the case of `CCOc1ccc(C2Nc3ccc4ncccc4c3C3=C2C(=O)CC(C)(C)C3)cc1` (stereo not drawn), the inhibition is reported as 3% (inactive). In the case of `COc1ccc(-c2coc3c(C)c4oc(=O)c5ccccc5c4cc23)cc1F`, the inhibition is reported as 2% (inactive). For `Cc1ccc(NC(=O)CN2CCN(c3ccccn3)CC2)cc1F`, the inhibition was 2% (inactive). With `CN1CC=C2C(C#N)=C(N)C(C#N)(C#N)C(c3ccc(F)cc3)C2C1` (stereo not drawn) the inhibition was 6% (inactive). In the case of `COc1ccc(N2C(=O)C3N=NN(Cc4c(F)cccc4Cl)C3C2=O)cc1` (stereo not drawn), the inhibition is reported as -2.2% (inactive). For `Cc1cc(C)c(NC(=O)CNC2CC(C)(C)NC(C)(C)C2)c(C)c1`, the inhibition was -6.9% (inactive). `c1ccc(-n2ncc(-c3nn[nH]n3)n2)cc1` was tested, and the inhibition was 59% (active) and -6.45% (inactive). `Cn1c(COc2ccc(Cl)cc2)nc2ccccc2c1=O` was tested, and the inhibition was 61.9% (active). For `CN1CCN(CC(=O)Nc2c3c(nc4ccccc24)N(c2ccccc2)CC3)CC1`, the inhibition was -4% (inactive). `CC1=C(C#N)c2nc(N)c(C#N)c(C)c2/C1=C/c1ccccc1[N+](=O)[O-]` was tested, and the inhibition was 16% (inactive). In the case of `O=C(Nc1cccc(NC(=O)c2ccccc2[N+](=O)[O-])c1)c1ccccc1Cl`, the inhibition is reported as 5% (inactive). For `COc1ccc(CC(=O)N2CCc3c(c(C(=O)NCc4cccc(C)c4)nn3C)C2)cc1`, the inhibition was 40.5% (inactive). For `Cc1ccc(C(=O)Nc2cc(-c3ccccn3)no2)cc1`, the inhibition was 1.2% (inactive). For `Cc1cc([N+](=O)[O-])nn1CCCC(=O)Nc1cc(Cl)ccc1O`, the inhibition was 2% (inactive). With `Cc1c(O)ccc(-c2[nH]ncc2Oc2ccccc2)c1O` the inhibition was 54.4% (active) and 53% (active). For `COc1ccc(Cl)cc1NC(=O)C1CC(=O)N(c2ccc3c(c2)CCN3C(C)=O)C1` (stereo not drawn), the inhibition was 2.25% (inactive). With `COc1ccc(C2CC(c3cccs3)=NN2c2ccccc2)cc1` (stereo not drawn) the inhibition was -183% (inactive). For `Cc1nn2c(=O)/c(=C/c3ccc(-c4ccc(F)cc4)o3)sc2nc1=O`, the inhibition was -2% (inactive). `COc1cccc(C2C3=C(Nc4c2c(=O)n(C)c(=O)n4C)c2ccccc2C3=O)c1OC` (stereo not drawn) was tested, and the inhibition was 27% (inactive). `CCOC(=O)C1CCCN(C(=O)c2nn(-c3ccc(F)cc3)c(=O)cc2OC)C1` (stereo not drawn) was tested, and the inhibition was -5.9% (inactive). `O=C(c1cnc(-c2ccccc2)nc1N1CCSCC1)N1CCCCC1` was tested, and the inhibition was 18.3% (inactive). With `Cc1ccc2occ(C3Nc4cc(C)c(C)cc4NC4=C3C(=O)CC(C)(C)C4)c(=O)c2c1` (stereo not drawn) the inhibition was 19% (inactive). In the case of `O=C(NCCC1=CCCCC1)C1CCCN(Cc2nc(-c3ccncc3)no2)C1` (stereo not drawn), the inhibition is reported as -3.8% (inactive). `COc1cc(/C=C2/C(=O)N(c3ccc(C(=O)O)cc3)N=C2C)ccc1O` was tested, and the inhibition was 13% (inactive). With `O=C(c1ccc(F)cc1)N1CCC(c2nc(-c3ccccc3)n[nH]2)CC1` the inhibition was 12.2% (inactive). For `COc1ccc(NC(=O)N2CCCC2c2nc(-c3ccc(F)cc3F)no2)cc1F` (stereo not drawn), the inhibition was 5.86% (inactive). `CC(NC(=O)CN1CCOCC1)C1CC1` (stereo not drawn) was tested, and the inhibition was -8.9% (inactive). With `CCCC1c2cccn2CCN1C(=O)Nc1ccccc1C` (stereo not drawn) the inhibition was 6.33% (inactive). For `Cc1ccc(C2NC(=O)c3c(sc4c3CCCC4)N2)c(O)c1` (stereo not drawn), the inhibition was 78% (active). In the case of `CC(=O)Nc1ccc(C(=O)N2CCN(c3cccc(Cl)c3)CC2)cc1`, the inhibition is reported as 83.1% (active). For `O=C(C1c2ccccc2Oc2ccccc21)N1CCN(c2ccc([N+](=O)[O-])cc2)CC1`, the inhibition was -2.2% (inactive). With `O=[N+]([O-])c1ccc(N2CCN(CC3CC4C=CC3C4)CC2)cc1` (stereo not drawn) the inhibition was 19.4% (inactive). With `CCCCCCOc1ccc(NC(=O)CC2SC(=N)NC2=O)cc1` (stereo not drawn) the inhibition was 1% (inactive). For `CN(C)c1ccc(Br)c([N+](=O)[O-])c1`, the inhibition was 14.9% (inactive). In the case of `Cc1cccc(CSC2=NCCN2C(=O)Cc2ccc(F)cc2)c1`, the inhibition is reported as -24% (inactive). With `CC1=NN(c2ccc(Cl)cc2Cl)C(=O)/C1=C/c1ccc(Cl)cc1` the inhibition was 27% (inactive). In the case of `C=Cc1ccc(CN2C(=O)N(c3ccc(F)cc3)c3ncccc3S2(=O)=O)cc1`, the inhibition is reported as -1.5% (inactive). In the case of `CSc1nc(SC)c2c3c(sc2n1)CSC(C)(C)C3`, the inhibition is reported as 2% (inactive). For `Cc1ccc(Cl)cc1NC(=O)N1CC=C(c2cn(C)c3ncccc23)CC1`, the inhibition was 19.5% (inactive). `CC(=O)Nc1c(C)ccc(S(=O)(=O)N2CCCCC2)c1C` was tested, and the inhibition was 2.7% (inactive). In the case of `COc1ccc2nc3sc(C(=O)N(C)c4cccc(C)c4)cc3cc2c1`, the inhibition is reported as 5% (inactive). With `COc1cc(OC)c2c(C)cc(=O)oc2c1C(CCN1CCCCC1)c1ccc(N(C)C)cc1` (stereo not drawn) the inhibition was 78.3% (active). With `COc1cc([N+](=O)[O-])ccc1N=Cc1c(C)[nH]n(-c2ccc(C)c(C)c2)c1=O` the inhibition was 11% (inactive). With `Cc1cccc(-c2csc3c(=O)n(Cc4ccc(F)cc4)cnc23)c1` the inhibition was -29.4% (inactive). With `O=C(NCc1ccc(F)cc1)c1cccc(N2CCNC(c3ccccc3)C2)n1` (stereo not drawn) the inhibition was 44.2% (inactive). For `COc1cc2c(-c3ccccc3)c(C)oc2cc1CN1CCN(c2ncccn2)CC1`, the inhibition was 62.2% (active). For `Cc1ccc(CNC(=O)C2(C)CCCN(C(=O)CC(C)C)C2)cc1` (stereo not drawn), the inhibition was -7.13% (inactive). For `CCOc1ccc(/C=C2\CS/C(=C\c3ccc(OCC)cc3)C2=O)cc1`, the inhibition was 28% (inactive). With `O=C(C1COc2ccccc2O1)N1CC(c2nc(-c3cccc(C(F)(F)F)c3)no2)C1` (stereo not drawn) the inhibition was 88.9% (active). `COc1cc(NC(=O)C2CN(C(=O)c3ccncc3)CC23CCCCC3)cc(OC)c1` (stereo not drawn) was tested, and the inhibition was 87.6% (active). For `CCC(CC)C(=O)N1CCc2c(c(-c3nnc(-c4ccccc4Cl)o3)nn2C)C1`, the inhibition was 6.42% (inactive). With `CCC(Sc1nnnn1-c1ccccc1)C(=O)Nc1nnc(C(C)C)s1` (stereo not drawn) the inhibition was 6.4% (inactive). For `O=S1(=O)CC(N2CCN(Cc3ccccc3F)CC2)CN1Cc1cn(Cc2cccc(C(F)(F)F)c2)nn1` (stereo not drawn), the inhibition was 6.8% (inactive). With `CNC(=O)N1CCCC(c2cccc(C(=O)NCc3ccccc3C(F)(F)F)c2)C1` (stereo not drawn) the inhibition was -2.02% (inactive). `CC(=O)Nc1ccc(S(=O)(=O)N2CCN(c3ccc(-c4ccccn4)nn3)CC2)cc1` was tested, and the inhibition was 74.1% (active). In the case of `Cc1cc2[nH]c(C(=O)Nc3ccccc3F)c(CN3CCOCC3)c2s1`, the inhibition is reported as 23% (inactive). For `Clc1ccc(-c2csc(Nc3ncccn3)n2)cc1`, the inhibition was -1% (inactive). `Cc1ccc(-c2csc(/C(C#N)=C/c3ccc([N+](=O)[O-])cc3)n2)cc1` was tested, and the inhibition was 12.1% (inactive). For `O=C(c1ccc(-c2ccsc2)nc1)N1CCCCCC1`, the inhibition was -6.2% (inactive). For `CN1CCC2(CC1)N=C(c1ccc3c(c1)OCO3)CC(c1cc(Cl)ccc1O)N2` (stereo not drawn), the inhibition was 16% (inactive). With `CCNC(=O)N(C)CC(=O)N1N=C(c2ccc(C)c(C)c2)CC1c1ccc(C)cc1` (stereo not drawn) the inhibition was 73.4% (active). With `CCn1c(=O)c2c(n3c(SCC(N)=O)nnc13)-c1ccccc1CC21CCCCC1` the inhibition was 54% (active). For `CCOc1ccc(-c2nnc(Nc3ccc(C(N)=O)cc3)c3ccccc23)cc1`, the inhibition was 6% (inactive). For `COCC(C)(O)CNC(=O)C(=O)NCc1ccc(C)cc1` (stereo not drawn), the inhibition was -17.7% (inactive). `COc1ccc(C(=O)N2CCc3cc(OC)c(OC)cc3C2c2ccccc2)cc1OC` (stereo not drawn) was tested, and the inhibition was 83.2% (active). `COc1ccc(-c2noc(C3CCN(CC(=O)Nc4ccc(C)c(F)c4)CC3)n2)cc1` was tested, and the inhibition was -6.73% (inactive). `O=C(Nc1cccc(C(F)(F)F)c1)C(=O)c1c(O)[nH]c2ccccc12` was tested, and the inhibition was 10% (inactive). In the case of `Cc1ccc(CNC(=O)c2ccnc(N3CCNC(c4ccccc4)C3)c2)cc1` (stereo not drawn), the inhibition is reported as 35.5% (inactive). `CCOC(=O)CC1(NC(=O)N2CCn3cccc3C2Cc2ccccc2)CCCCC1` (stereo not drawn) was tested, and the inhibition was 46.3% (inactive). With `COc1ccc(CN2CCc3nc(N4CCCC4)ncc3C2)cc1OC` the inhibition was 42.3% (inactive). `COc1ccc(C2C3C(=O)N(c4ccc([N+](=O)[O-])cc4)C(=O)C3N3CCCN23)cc1` (stereo not drawn) was tested, and the inhibition was -1% (inactive). For `CCOc1ccc(CN2CCCC2c2c(C)noc2CC)cc1` (stereo not drawn), the inhibition was -51.7% (inactive). With `CN(C)c1ccc(/C=C/CN2CCN(c3ccccc3F)CC2)cc1` the inhibition was 72.5% (active).
